IL-1B inflam inh = inflammasome signaling inhibition, IL-1 beta readout; activity change, % at 57.5 µM; 4.7% of 360,000 active; THP-1 LPS/ATP IL-1B secretion, AlphaLISA, 16 h; stronger effect = lower value; AID 743279; in the data active = activity change below about -50%; inconclusive = mostly about -30% to -49%
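Secreted IL-1B measured by AlphaLISA bead assay after 16 h compound exposure of THP-1 cells; compounds (final up to 57.5 uM) added 1 h before LPS (250 ng/mL) and ATP (1.25 mM) stimulation; lower signal means less secretion.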
KB-3-1 cytotox = kills parental KB-3-1 adenocarcinoma cells | KB-3-1 viability, CellTiter-Glo ATP luminescence, 72 h | 1.4% of 400,000 active | Potency, µM (doses to about 46.1 µM), actives largely listed as cytotoxic; note: potency is the fitted concentration of half-maximal effect; nearly all actives have a fitted effect of over 60% in size
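Screening of KB-3-1 cells (DMEM, 10% FBS, phenol-red free) ran from lowest to highest compound concentration; after 72 h at 37 °C viability was read luminescently and curves fitted.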
HT1080-NT tox = kills 2HG-producing HT-1080-NT fibrosarcoma cells; Potency, µM (titrated, usually from 46.1 µM), inactives show at the top dose activity, negative = less viability, most hits filed as cytotoxic; AID 686970; 1.6% of 360,000 active; HT-1080-NT fibrosarcoma viability, CellTiter-Glo ATP luminescence, 48 h;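 note: NT is the 2HG producing partner of a matched IDH1 knockdown line; potency is the fitted concentration of half-maximal effect; 0% = DMSO-treated cells and -100% = media-only wells without cells; nearly all actives have a fitted effect of over 55% in size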
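Read-out is CellTiter-Glo luminescence after 10 minutes at room temperature, following 48 hours' compound treatment of HT-1080-NT cells (750 cells/well, RPMI, 5% FBS, 37 degrees C).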
KB-V1 cytotox = kills drug-selected multidrug resistant KB-V1 cells; KB-V1 MDR cells viability, CellTiter-Glo, 72 h; Potency, µM (highest dose often 46.1 µM), most hits filed as cytotoxic; 3.4% of 400,000 active; note: potency is the fitted concentration of half-maximal effect; nearly all actives have a fitted effect of over 60% in size
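Cytotoxicity via CellTiter-Glo luminescence after 72 h compound exposure at 37 degrees C. Cells: drug-selected KB-V1 line, DMEM phenol-red free plus 10% FBS. Compounds tested at multiple concentrations; normalized data fitted to concentration-effect curves.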
HT1080 IDH1KD tx = kills HT-1080 cells with IDH1 knockdown; HT-1080 IDH1 knockdown viability, ATP luminescence, 48 h; Potency, µM (titrated, usually from 46.1 µM), inactives show at the top dose activity, negative = toxicity, most hits filed as cytotoxic; 2% of 360,000 active;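 note: potency is the fitted concentration of half-maximal effect; 0% = DMSO wells and -100% = cell-free medium wells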
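HT-1080-IDH1KD cells (IDH1 knocked down), 750/well in RPMI with 5% FBS, treated with compound 48 h at 37 degrees C. Viability by CellTiter-Glo luminescence, normalised to DMSO and no-cell wells; concentration-response curves classed.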
Numbers without * were called inactive; i = inactive; ? = inconclusive; . = no result given; [ ] = dose if it differs, or a comment. This is a sample that favours compounds with a hit; in the whole collection about 8.8% have one here. Unless noted, calls come from the whole dose curve; as a rule, active = well fitted curve in the direction sought with a large enough effect; inconclusive = small, poorly fitted or top-dose-only effect, or another doubt; inactive = no such curve, though single readings can be large; an effect the other way counts as inactive or inconclusive. Unless noted, % is set by controls: 0 for no effect and ±100 for the full control effect.

SMILES | IL-1B inflam inh | KB-3-1 cytotox | HT1080-NT tox | KB-V1 cytotox | HT1080 IDH1KD tx
O=C(CSc1nc2ccccc2[nH]1)NCc1ccco1 | -1 | i | -18% | i | 16%[9.24 µM]
CN1/C(=C/C=C(C#N)C#N)C(C)(C)c2ccccc21 | 14 | i | 8% | ? | 3%
CC(=O)c1ccc(OCCCC(=O)OCC(=O)Nc2ccc3[nH]c(=O)[nH]c3c2)cc1 | 32 | i | 7% | i | 0%
O=C1CCC(C(=O)N2CCCCCC2)CN1CCc1ccc(Cl)cc1 (stereo not given) | -9 | i | 0% | i | -1%
Cc1cc(=O)n(Cc2ccc(Cl)cc2)c2c1c(C)nn2-c1ccccc1 | . | i | . | i | .
COc1ccccc1NC(=O)Cn1cc(C(=O)c2ccco2)c2ccccc21 | -50* | i | 2% | i | -2%
O=C(c1cccs1)N1CCN(c2nnc(-c3ccccc3)c3ccccc23)CC1 | -87* | i | -26% | ? | -14%
COc1cccc(Cn2c(=O)c3ccccc3n3nc(C)cc23)c1 | -8 | ? | -27% | 21µM* | -26%
Clc1ccccc1Nc1nnc(-c2ccncc2)s1 | -76* | ? | 7.3µM* | 9.2µM* | 7.3µM*
Cn1c(SCC(=O)N/N=C/c2ccc([N+](=O)[O-])s2)nnc1-c1ccccc1 | -98* | 21µM* | 21µM* | ? | 16µM*
O=C(N/N=C/c1ccc(N2CCOCC2)c([N+](=O)[O-])c1)c1ccc(F)cc1 | 75 | i | -19% | i | -20%
CCCCCOC(=O)C1=C(C)Nc2nnnn2C1c1ccccc1Cl (stereo not given) | 9 | i | 13µM* | 21µM* | 21µM*
Cc1ccc(S(=O)(=O)Nc2ccc(O)c3ccccc23)c(C)c1 | -81* | i | 29µM* | i | ?
Cc1ccc(S(=O)(=O)N2CCCCC2)cc1NC(=O)COC(=O)c1ccccc1F | 30 | i | 4% | ? | -9%
CC1=CN2C(=N)/C(=C/c3ccc(Sc4ccc(C)cc4)o3)C(=O)N=C2S1 | -58* | i | -17% | i | -25%
N#Cc1ncc(-c2ccc3c(c2)OCCOCCOCCOCCOCCO3)nc1C#N | 22 | i | 2% | i | 11%
O=C(NCCCN1CCOCC1)c1cc(-c2cccs2)on1 | 19 | i | ? | i | 11µM*
CN(C)CCCN(C(=O)c1ccc(S(=O)(=O)N2CCc3ccccc32)cc1)c1nc2ccc(Cl)cc2s1 | 0 | ? | -15% | i | ?
COC(=O)[C@@]1(Cc2ccc(OC)cc2)[C@H]2c3cc(C(=O)N4CCCC4)n(CCc4ccc(OC)c(Br)c4)c3C[C@H]2CN1C(=O)c1ccccc1 | 0 | ? | 23% | 18µM* | 6%
COc1ccc(OC)c(NC(=O)N2CCC(CN3CCCCC3)CC2)c1 | . | i | . | i | .
O=C(Nc1ccc(N2CCN(Cc3ccccc3F)CC2)cc1)c1ccc([N+](=O)[O-])o1 | -103* | ? | 15µM* | 15µM* | -6%
CCN(CC)c1ccc(/C=N/Nc2nc3ccccc3[nH]2)cc1 | -85* | i | ? | i | ?
CC12CC(O)C3C(CCC4=CC(=O)CCC43C)C1CCC2=CCO (stereo not given) | 6 | ? | -3% | 18µM* | 0%
COc1cccc(N2C(=O)C(Cc3c[nH]c4ccccc34)NC2=S)c1 (stereo not given) | -21 | ? | 7% | ? | 16%
Cc1ccc(C(=O)NCCSC(C)(C)C)cc1[N+](=O)[O-] | 1 | i | 10% | i | 12%
COc1cccc(NC(=O)Cn2c(=O)n(Cc3ccc(C(=O)NCc4ccc5c(c4)OCO5)cc3)c(=O)c3ccccc32)c1 | . | i | . | i | .
O=C1c2cccc3cccc(c23)C(=O)N1CCN1CCN(CC(O)COCc2ccc(Cl)cc2)CC1 (stereo not given) | ? | ? | 21µM* | ? | ?
Cc1cc(C)nc(N2CCC(C(=O)NCc3cccs3)CC2)n1 | -15 | i | 10% | 13µM* | 4%

Screening data from PubChem BioAssay.
